Source: paper PMC7819943, “Rice protein-binding microarrays: a tool to detect cis-acting elements near promoter regions in rice”
Over roughly 68,000 sequences, “fluorescence intensity (a.u.)” has its median near 9,100; the highest 2% begin near 16,000. The entries come from a sample that favours the highest values as a whole.

Target: OsWRKY34 (Oryza sativa, UniProt Q0JBA9 1-250)
Assay: protein-binding microarray (RPBM); PBS, 2% BSA, 51.3 ng/ul salmon testes DNA, 50 uM zinc acetate, 200 nM TF, 25 C, 1 h; high values mean tight binding
Details: protein: recombinant; tags: N-terminal polyhistidine and DsRed monomer fusion (pET32a); label: CyDye5-dUTP incorporated in the synthesized complementary strand; 3' TTTTT single-stranded linker to array surface; dsDNA, one strand shown
Method in brief: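 For the binding signal, per-feature fluorescence intensity was read in arbitrary units on an Axon 4000B scanner. Before scanning, a 2% BSA-blocked custom Agilent array made double-stranded with Cy5-dUTP was washed after 1 h at 25 °C with 200 nM protein and 50 µM zinc acetate. The proteins were Ni–NTA-purified transcription factors with N-terminal polyhistidine and DsRed fusions, expressed in E. coli BL21-CodonPlus.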

Chain of OsWRKY34 (Q0JBA9 entry or part of it): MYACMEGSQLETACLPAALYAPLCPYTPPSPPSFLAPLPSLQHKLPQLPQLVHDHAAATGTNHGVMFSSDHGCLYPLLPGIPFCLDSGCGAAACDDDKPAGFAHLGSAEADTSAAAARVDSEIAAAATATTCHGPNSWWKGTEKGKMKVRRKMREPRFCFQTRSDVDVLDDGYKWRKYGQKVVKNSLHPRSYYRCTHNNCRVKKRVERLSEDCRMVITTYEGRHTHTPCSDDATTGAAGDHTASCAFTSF

Sequence	binding signal
CGCGGGTGGTCTGGTCTCTCTCTCGTATCGTATCGTATCACGGAGTCACCTAGTGCAG	16700 fluorescence intensity (a.u.)
TTGTCGTGTCACCTCCATTCTCACCCAACTTCCTTACCTACGGAGTCACCTAGTGCAG	13300 fluorescence intensity (a.u.)
AAAAATATTTGACAGCGTTGACTTTTTAGTGCGTATTTGACGGAGTCACCTAGTGCAG	42800 fluorescence intensity (a.u.)
GAATTATTAGGGAGAAAGGAGTTGCAGGGTGGGGATTGTTCGGAGTCACCTAGTGCAG	8330 fluorescence intensity (a.u.)
ATATTTGACGCCGTTGACTTTTTTAAACATATTTAACTGTCGGAGTCACCTAGTGCAG	14600 fluorescence intensity (a.u.)
TATATATATATATATATATATATATATATATATAAGCGTCCGGAGTCACCTAGTGCAG	11300 fluorescence intensity (a.u.)
CTTGGACCCACTTAATATGTTATATGGCTATTTCTAGTCACGGAGTCACCTAGTGCAG	8220 fluorescence intensity (a.u.)
CGATCAACGTTTGACTATTTGTTTTATTCAAAATTTTTGTCGGAGTCACCTAGTGCAG	9460 fluorescence intensity (a.u.)
GGTGGGACGTGGTGGGCGTCAAGGCGGCGGTGGGAGGGGACGGAGTCACCTAGTGCAG	20400 fluorescence intensity (a.u.)
CTCTCTACGGCTAGCTACTCCCATTTGTGGTCAACACCTCCGGAGTCACCTAGTGCAG	10500 fluorescence intensity (a.u.)
AGACATTTTTCTTTCTCGTGGATATTTACGCCTTTCTTGACGGAGTCACCTAGTGCAG	8790 fluorescence intensity (a.u.)
AGTTAGTCAAGCGTATCCTATTTTACGTGCCCGCGCGAATCGGAGTCACCTAGTGCAG	9610 fluorescence intensity (a.u.)
CTAATCCTCCTGCTCCATCTCGATCCACATAACGATCCACCGGAGTCACCTAGTGCAG	8470 fluorescence intensity (a.u.)
TATTGTGTACTACATCTTTTATTATTTCTTTCAAATTTCACGGAGTCACCTAGTGCAG	10500 fluorescence intensity (a.u.)
CTGCTCGGAGCACACACAACCACCACTCACCACCAACATGCGGAGTCACCTAGTGCAG	9280 fluorescence intensity (a.u.)
TGGCTCCTTTTAAGTTATTCTTCCCAAACAGACATGATTTCGGAGTCACCTAGTGCAG	8660 fluorescence intensity (a.u.)
GGTTATGGGCGGGTTGAGCAATGTTTTTCATGATTAGTCTCGGAGTCACCTAGTGCAG	18600 fluorescence intensity (a.u.)
ATCACGGAGGAGGCGTTCGGGGAGGGAGGGTGGGGCGCGCCGGAGTCACCTAGTGCAG	24400 fluorescence intensity (a.u.)
TATTTTTAAAAAAGTCAACGGCGTCTTGTGGGATGGAGGGCGGAGTCACCTAGTGCAG	21300 fluorescence intensity (a.u.)
AGAATCTGACGTTTTATTTCTGAAACTTTCTTTGCATGCACGGAGTCACCTAGTGCAG	8030 fluorescence intensity (a.u.)
GGTCGTCGTCTTTGCATTGTCTCCTTGTCCGGTACGTTGGCGGAGTCACCTAGTGCAG	9400 fluorescence intensity (a.u.)

Sequence	binding signal
ACAGCTCTGCTCAACCTTGCCATCTCGATCAATCGATCCTCGGAGTCACCTAGTGCAG	11400 fluorescence intensity (a.u.)
TTTTCCGTGTTTTCCGTTTCTGTTTGTTTGGCTTTTTTTTCGGAGTCACCTAGTGCAG	18600 fluorescence intensity (a.u.)
GCTTGGTCTATAAGTTGCTGCTCTGCCCTGCTCGGCCTCACGGAGTCACCTAGTGCAG	12000 fluorescence intensity (a.u.)
GCCGTTGACTTTTTAACACATGTTTGACCATTCGTCTTATCGGAGTCACCTAGTGCAG	60200 fluorescence intensity (a.u.)
CACCGTTAATTTTTTCTCACATGTTTGACCATTCATCTTACGGAGTCACCTAGTGCAG	14400 fluorescence intensity (a.u.)
GTGGGGATTGGGTAGGAGAAGGAGTGGGGAATTAGGTTAGCGGAGTCACCTAGTGCAG	12200 fluorescence intensity (a.u.)
AGAAGGAGGAGGAGGAGGAGGAGGAGGAGGGGAGGAGAGCCGGAGTCACCTAGTGCAG	10400 fluorescence intensity (a.u.)
CGTTGACTTTTTCTCACATGTTTGACCATTCGTCTTATTCCGGAGTCACCTAGTGCAG	31500 fluorescence intensity (a.u.)
TTCTTTCTTTTTTGGCGGGGACTACTCTTTACTTGAACCTCGGAGTCACCTAGTGCAG	12400 fluorescence intensity (a.u.)
GATTTCTTTGTTGATTTTATTGGTTTTCTCCTAATCTTGCCGGAGTCACCTAGTGCAG	8820 fluorescence intensity (a.u.)
CAACAGACTCTTCCCCTTCGCTCGCTCGCCTCCTCTTTCCCGGAGTCACCTAGTGCAG	8220 fluorescence intensity (a.u.)
CTGGTCGTCGCTGCTCCGCGTGCCGGTCGGGGTGGGTGGGCGGAGTCACCTAGTGCAG	20100 fluorescence intensity (a.u.)
TCTCCTCTCTCTCTCTTCTTCCCGGGGAGGCGGGGAGCGGCGGAGTCACCTAGTGCAG	11700 fluorescence intensity (a.u.)
AGTAGTCTCCGTCTTCGTCCTCTTCCTTCTTGTTTAATAACGGAGTCACCTAGTGCAG	8930 fluorescence intensity (a.u.)
TTTTGAGTGCTTTTATTTCTTTATTTCTTTATTTCTTTATCGGAGTCACCTAGTGCAG	9320 fluorescence intensity (a.u.)
GTGCGACGGCGGCGGCGAAGTCAGTCCCCTCCTCGAGGGGCGGAGTCACCTAGTGCAG	27700 fluorescence intensity (a.u.)
GGAGCACCTGTCGTGCGCTGCCGCCATGTACGCGGCGCCGCGGAGTCACCTAGTGCAG	8360 fluorescence intensity (a.u.)
CTTTTCTCATCCCTTTTGTTTCTTCACTCCGGCTCACCGCCGGAGTCACCTAGTGCAG	8230 fluorescence intensity (a.u.)
GACTCTTGCGATTCCCTCTGTTGAACTTGTTCGTTCTCCTCGGAGTCACCTAGTGCAG	10600 fluorescence intensity (a.u.)
AATGATTACAACCTACCTCTTCTCAGCGGGGTGTCCATTACGGAGTCACCTAGTGCAG	8260 fluorescence intensity (a.u.)
CCCCATCCATTGCAACGGCAACATACACACACCACCACCACGGAGTCACCTAGTGCAG	8350 fluorescence intensity (a.u.)

Sequence	binding signal
AGTTTTAAGGAGGGAGTTGATGGTGGGATTGGTCATGGGACGGAGTCACCTAGTGCAG	8620 fluorescence intensity (a.u.)
TTTTTTCTCACATGTTTGACCATTCGTCTTATTCAAAAAACGGAGTCACCTAGTGCAG	8550 fluorescence intensity (a.u.)
CCTTTCCAAGTCGGTCGGGGTAGCTGGGTTGTCTCGCCGGCGGAGTCACCTAGTGCAG	12300 fluorescence intensity (a.u.)
TGACTTTTTCTCACATGTTTGACCATTCGTCTTATTAAAACGGAGTCACCTAGTGCAG	12500 fluorescence intensity (a.u.)
TCGTCATCATCCTCGCCGCCATCGCCATCGCCATTGCCTACGGAGTCACCTAGTGCAG	9180 fluorescence intensity (a.u.)
GGCACGCTACTACTCCTACTATATGATAAAAAAACACTACCGGAGTCACCTAGTGCAG	8150 fluorescence intensity (a.u.)
CTCTGTTTCTAAATATTTGACACCATTGACTTTTTAGCATCGGAGTCACCTAGTGCAG	10900 fluorescence intensity (a.u.)
AGCGCTACTCCACATCTGTTTGCTCGTGCTCTCCGGATCTCGGAGTCACCTAGTGCAG	8550 fluorescence intensity (a.u.)
TACCCTTTTTTTGGGTAGGGTGGGTTGGATTTATTTATTTCGGAGTCACCTAGTGCAG	12300 fluorescence intensity (a.u.)
GTTACTGCACATTGACCATCGCGTTACTGCACCGTTCTGCCGGAGTCACCTAGTGCAG	8940 fluorescence intensity (a.u.)
CCTCCTAGTTCCCTCGGCATGCAGACGATCTGCCAGTTTACGGAGTCACCTAGTGCAG	11700 fluorescence intensity (a.u.)
TTGCAAATGCAACCCTATTATGCCATCCTTTGTTATCCTGCGGAGTCACCTAGTGCAG	9550 fluorescence intensity (a.u.)
CCACCCTTTTTCTCTGCTTCCAGTGTACGTTTTCGAATAACGGAGTCACCTAGTGCAG	9880 fluorescence intensity (a.u.)
TCCATCGCGCGTCGTCTCCACCTTTGTTGCTTGTGCCACCCGGAGTCACCTAGTGCAG	10200 fluorescence intensity (a.u.)
AGTGAACTTGGTTCTGTGGTTGCATGTATTTGGTGGAGGGCGGAGTCACCTAGTGCAG	9170 fluorescence intensity (a.u.)
TGGATACTTGGCGTTGGTGGGCTGGTTCTTATTGGATACGCGGAGTCACCTAGTGCAG	8120 fluorescence intensity (a.u.)
CGTGTCGAGCTCTGTCTCCTCGTCTTCATCCGCCGCTTCACGGAGTCACCTAGTGCAG	18100 fluorescence intensity (a.u.)
CTCTCGACCACTTCCATTCCTTCCCGGGCTCGCCGCGCCGCGGAGTCACCTAGTGCAG	9780 fluorescence intensity (a.u.)
ATACTACCTCCGTTTTTTAATAGATGACGTCGTTGACTTTCGGAGTCACCTAGTGCAG	14600 fluorescence intensity (a.u.)
TTTAATGTATCACACCGTTAATTTTTTTTCAACGTTTGACCGGAGTCACCTAGTGCAG	8900 fluorescence intensity (a.u.)
GGTTAGAGATACATACATATTATACCTGATTCACCTCACTCGGAGTCACCTAGTGCAG	8060 fluorescence intensity (a.u.)

Sequence	binding signal
TTGGTTTTGGTTTGGGTGGTTGATGTGTGGGTGGTGGTGGCGGAGTCACCTAGTGCAG	19000 fluorescence intensity (a.u.)
GGTTTCAAGAAAAGGAAAAGAAAAACTAAACGTAGTATAACGGAGTCACCTAGTGCAG	11300 fluorescence intensity (a.u.)
CCTCTTCTCCTTCGGTGTGTTCGTCGATGTGCTTTGCTGACGGAGTCACCTAGTGCAG	8580 fluorescence intensity (a.u.)
GATGCCTGCCAATCTGCCATGCCATTATATCTGCAGTTCTCGGAGTCACCTAGTGCAG	12000 fluorescence intensity (a.u.)
TTGAAACTAAACAAGGCATTTAGCTCAAACCCTCATTGACCGGAGTCACCTAGTGCAG	8470 fluorescence intensity (a.u.)
TTAAGGGCATGTTTAGTTCTCAAACAAAATTTTCTAGCTGCGGAGTCACCTAGTGCAG	8270 fluorescence intensity (a.u.)
TGTCCAGTCGTCACCCTGCTGCTTCCCTGCCACTGCCCTACGGAGTCACCTAGTGCAG	17000 fluorescence intensity (a.u.)
TATGACGCCGTTGACTTATTGACTAACGTTTGACCATTCGCGGAGTCACCTAGTGCAG	21500 fluorescence intensity (a.u.)
GTGCAGTTTATACATTAACATGTTAATCCCACTTTACTACCGGAGTCACCTAGTGCAG	10300 fluorescence intensity (a.u.)
CTATAGGTGGATTTTTAGGGACTCACCCGTAAAAACAGGTCGGAGTCACCTAGTGCAG	26800 fluorescence intensity (a.u.)
GTTGATTTTTTTTAAATATGTTTGACCGTTCGTCTTATTCCGGAGTCACCTAGTGCAG	8600 fluorescence intensity (a.u.)
TAGATGACGCCGTTGATTTTTTTCTCACATATTTGACCATCGGAGTCACCTAGTGCAG	10700 fluorescence intensity (a.u.)
TCATCGCGGGGCGGGGTGTAGCGGGTGCGAAAAGGAGGCGCGGAGTCACCTAGTGCAG	9910 fluorescence intensity (a.u.)
AAGTTTAGGGTGAGCAATGTCTGGTTTTCGGGTTCAGGGGCGGAGTCACCTAGTGCAG	13300 fluorescence intensity (a.u.)
TTACACGCCTAATCATCGAAAACCTAATCTTATGCTTTCTCGGAGTCACCTAGTGCAG	8790 fluorescence intensity (a.u.)
TGAGTCTTCACAATCCCATGTCACATGATCATGTGATCTTCGGAGTCACCTAGTGCAG	9860 fluorescence intensity (a.u.)
TCTCTCTCTCGTGCGTCACCTCCTCGCGTGCTCAGCGCCGCGGAGTCACCTAGTGCAG	8780 fluorescence intensity (a.u.)
GGCGGCATCTCGCTCTACCGCGGGTGGGGCTTCGACTCCGCGGAGTCACCTAGTGCAG	12100 fluorescence intensity (a.u.)
TATTTGGTTTTGTAGGGGTTGGTTTGGGAAAATTGGAAAGCGGAGTCACCTAGTGCAG	16400 fluorescence intensity (a.u.)
ATTCTCTCTTCTGTGTTTCCTTTTTGAGATACTTCATTTTCGGAGTCACCTAGTGCAG	9340 fluorescence intensity (a.u.)
TTGGTGACTAAGCAGCTAGCTCATATTCCGTTTCAGCTTCCGGAGTCACCTAGTGCAG	9770 fluorescence intensity (a.u.)
